The text below walks through data of PubChem BioAssay (EPA / NIEHS).

Molecules are shown by their SMILES. “And” between values parts separate entries of the source, which are not always exact repeats. Equal values may be shown once. A structure can be active in one record and inactive in another. The source made the active and inactive calls. How the source made its calls: active means hit-call score of the fitted dose curve at least 0.9, where 1 is the maximum; inactive means score below 0.9.

Read-out in the first assay: Matrix Metallopeptidase 9 (MMP9), MMP9 (gene 4318)
The assay is described as follows: BSK_BF4T_MMP9: BioMAP Diversity Plus: BF4T Assay for Matrix Metallopeptidase 9 (MMP9) Biomarker Activity (AID 2284276). To be noted: primary human bronchial epithelial cells with fibroblasts. The method, boiled down:
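Co-culture of human bronchial epithelial cells and dermal fibroblasts dosed for 24 h; MMP-9 quantified by ELISA and fitted upward versus DMSO. Cytotoxicity monitored in parallel cultures by SRB total-protein staining at the biomarker time point.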
On to `O=C(O)CCC(F)(C(F)(F)F)C(F)(F)F`, for which the result was inactive.
Usually AC50 stands for the concentration at which the activity in the assay is half-maximal. For `O=C(O)C(F)(F)C(F)(F)C(F)(F)C(F)(F)C(F)(F)C(F)(F)F`, the AC50 was 24.6 µM (active) and the result was inactive.
Take `O=C(O)C(F)(F)C(F)(F)C(F)(F)C(F)(F)C(F)(F)C(F)(F)C(F)(F)C(F)(F)C(F)(F)C(F)(F)F`: the AC50 was 4.36 µM (active) and 5.37 µM (active).

Read-out in a further assay: Interleukin-8 (IL8), CXCL8 (gene 3576)
The assay is described as follows: BSK_IMphg_IL8: BioMAP Diversity Plus: IMphg Assay for Interleukin-8 (IL8) Biomarker Activity (AID 2284277). To be noted: primary human endothelial cells with macrophages. As to the method: BSK_IMphg is a cell-based, multiplexed-readout assay that uses venular endothelial cells and macrophages, a human vascular primary cell, with measurements taken at 24 hours after chemical dosing in a microplate: 96-well plate.BSK_IMphg_IL8 is an assay component measured in the BSK_IMphg assay. It measures IL-8 antibody related to regulation of gene expression using ELISA technology.Data from the assay component BSK_IMphg_IL8 was analyzed at the endpoint, BSK_IMphg_IL8, in the positive analysis fitting direction relative to DMSO as the negative control and baseline of activity. Using a type of binding reporter, gain or loss-of-signal activity can be used to understand protein changes. To generalize the intended target to other relatable targets, this assay endpoint is annotated to the 'cytokine' intended target family, where the subfamily is 'interleukins'.
The levels of cell surface (or secreted, indicated by the prefix "s") biomarker endpoints were measured by ELISA. Overt cytotoxicity to cells in confluent adherent cultures (all systems other than the BT system) was assessed by measuring total protein levels using sulforhodamine B (SRB) staining in parallel cultures at the time of biomarker measurements, indicated as SRB endpoints. For proliferation assays for adherent cell types, individual cell types are cultured at sub-confluence and relative cell numbers quantified by SRB staining at time points optimized for each system (48 h: 3C and CASM3C systems; 72 h: BT and HDF3CGF systems; 96 h: SAg system). SRB was performed by staining cells with 0.1% SRB after fixation with 10% TCA and reading wells at 560 nm.Viability and proliferation of PBMC (T cells) was quantified by Alamar Blue reduction for the SAg and BT systems. For PBMC viability (referred to as PBMC Cytotoxicity within the assay endpoint names), cells were plated (75,000/well in a 96-well plate) and then chemical samples added for 1 h before addition of activators, SEB and TSST-1 (20 ng/mL final concentration each). Cells were incubated for 90 h. Then, Alamar Blue (20 uL/well) (Invitrogen, Cat DAL1100) was added for 6 h, and the plates were read with a fluorescence microplate reader at 546/580 nm (excitation/emission). For PBMC proliferation, cells were plated and activated as above but incubated for only 16 h prior to addition of Alamar Blue. Plates were read after 6 h.
For `O=C(O)CCC(F)(C(F)(F)F)C(F)(F)F`, the result was inactive.
As for `O=C(O)C(F)(F)C(F)(F)C(F)(F)C(F)(F)C(F)(F)C(F)(F)F`, the AC50 is 40.5 µM (active) and the outcome was inactive.
Take `O=C(O)C(F)(F)C(F)(F)C(F)(F)C(F)(F)C(F)(F)C(F)(F)C(F)(F)C(F)(F)C(F)(F)C(F)(F)F`: the result was inactive.

Read-out in a further assay: Intercellular Adhesion Molecule 1 (ICAM1), ICAM1 (gene 3383)
The assay is described as follows: BSK_BE3C_ICAM1: BioMAP Diversity Plus: BE3C Assay for Intercellular Adhesion Molecule 1 (ICAM1) Biomarker Activity (AID 2284278). Particulars: primary human bronchial epithelial cells. The method, boiled down:
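Measured by ELISA: ICAM-1 expressed by primary human bronchial epithelial cells 24 h after compound treatment, with upward-direction fitting versus DMSO vehicle.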
`O=C(O)CCC(F)(C(F)(F)F)C(F)(F)F`: the outcome was inactive.
The same measure, in the same setting: for `O=C(O)C(F)(F)C(F)(F)C(F)(F)C(F)(F)C(F)(F)C(F)(F)F` the value was “inactive”.
With `COC(=O)Cc1ccccc1`, the result was inactive.
Same read-out and setting: in the case of `CC(=O)OC(c1ccccc1)C(Cl)(Cl)Cl` (centres undefined) it was “inactive”.
On to `O=C(O)C(F)(F)C(F)(F)C(F)(F)C(F)(F)C(F)(F)C(F)(F)C(F)(F)C(F)(F)C(F)(F)C(F)(F)F`, for which the AC50 is 5.73 µM (active) and 6.33 µM (active).

Read-out in the next assay: Interferon-inducible T-cell alpha chemoattractant (ITAC), CXCL11 (gene 6373)
The assay can be described thus: BSK_BE3C_ITAC: BioMAP Diversity Plus: BE3C Assay for Interferon-inducible T-cell alpha chemoattractant (ITAC) Biomarker Activity (AID 2284279). Particulars: primary human bronchial epithelial cells. The method, boiled down:
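The assay measures I-TAC levels by ELISA in human primary bronchial epithelial cell cultures 24 hours after chemical treatment. Values reflect signal increase over the DMSO baseline.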
For the compound `O=C(O)CCC(F)(C(F)(F)F)C(F)(F)F`, the outcome was inactive.
On the same count and under the same terms, for `O=C(O)C(F)(F)C(F)(F)C(F)(F)C(F)(F)C(F)(F)C(F)(F)F` the value was “inactive”.
On the same count and under the same terms, in the case of `COC(=O)Cc1ccccc1` it was “inactive”; in that of `CC(=O)OC(c1ccccc1)C(Cl)(Cl)Cl` (centres undefined), “inactive”.
Regarding `O=C(O)C(F)(F)C(F)(F)C(F)(F)C(F)(F)C(F)(F)C(F)(F)C(F)(F)C(F)(F)C(F)(F)C(F)(F)F`, the AC50 was 2.65 µM (active) and 2.84 µM (active).

Read-out in another assay: Interleukin-8 (IL8), CXCL8 (gene 3576)
The assay is described as follows: BSK_BE3C_IL8: BioMAP Diversity Plus: BE3C Assay for Interleukin-8 (IL8) Biomarker Activity (AID 2284280). To be noted: primary human bronchial epithelial cells. The method, boiled down: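 IL-8 signal gain, normalised to DMSO vehicle, was scored after a 24 h chemical exposure of primary human bronchial epithelial cells, with detection by ELISA.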
As for `O=C(O)CCC(F)(C(F)(F)F)C(F)(F)F`, the result was inactive.
`O=C(O)C(F)(F)C(F)(F)C(F)(F)C(F)(F)C(F)(F)C(F)(F)F`: the outcome was inactive.
Regarding `COC(=O)Cc1ccccc1`, the result was inactive.
On the same count and under the same terms, for `CC(=O)OC(c1ccccc1)C(Cl)(Cl)Cl` (centres undefined) the value was “inactive”.
Regarding `O=C(O)C(F)(F)C(F)(F)C(F)(F)C(F)(F)C(F)(F)C(F)(F)C(F)(F)C(F)(F)C(F)(F)C(F)(F)F`, the concentration at half-maximal activity (AC50) is 4.19 µM (active) and 3.81 µM (active).

Read-out in another assay: Epidermal growth factor receptor (EGFR), EGFR (gene 1956)
The assay can be described thus: BSK_BE3C_EGFR: BioMAP Diversity Plus: BE3C Assay for Epidermal growth factor receptor (EGFR) Biomarker Activity (AID 2284281). To be noted: primary human bronchial epithelial cells. The procedure, abridged:
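Compound is added to human bronchial epithelial cells, cells incubate 24 h, then EGFR is detected by ELISA. Values reflect positive-direction fitting relative to DMSO.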
With `O=C(O)CCC(F)(C(F)(F)F)C(F)(F)F`, the result was inactive.
The same measure, in the same setting: for `O=C(O)C(F)(F)C(F)(F)C(F)(F)C(F)(F)C(F)(F)C(F)(F)F` the value was “inactive”.
Turning to `COC(=O)Cc1ccccc1`, the result was inactive.
As for `CC(=O)OC(c1ccccc1)C(Cl)(Cl)Cl` (centres undefined), the outcome was inactive.
For the compound `O=C(O)C(F)(F)C(F)(F)C(F)(F)C(F)(F)C(F)(F)C(F)(F)C(F)(F)C(F)(F)C(F)(F)C(F)(F)F`, the AC50 was 4.31 µM (active) and 2.34 µM (active).

Read-out in a further assay: KRT18 (gene 3875)
The assay can be described thus: BSK_BE3C_Keratin818: BioMAP Diversity Plus: BE3C Assay for Keratin 818 Biomarker Activity (AID 2284282). To be noted: primary human bronchial epithelial cells. The procedure, abridged:
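BE3C: human bronchial epithelial primary cells, 24 h exposure, Keratin 8/18 ELISA; DMSO = negative control/baseline; cytotoxicity by parallel SRB stain (0.1% SRB after 10% TCA fixation, 560 nm).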
In the case of `O=C(O)CCC(F)(C(F)(F)F)C(F)(F)F`, the outcome was inactive.
Still for that read-out and setting: in the case of `O=C(O)C(F)(F)C(F)(F)C(F)(F)C(F)(F)C(F)(F)C(F)(F)F` it was “inactive”; in that of `COC(=O)Cc1ccccc1`, “inactive”; in that of `CC(=O)OC(c1ccccc1)C(Cl)(Cl)Cl` (centres undefined), “inactive”.
For `O=C(O)C(F)(F)C(F)(F)C(F)(F)C(F)(F)C(F)(F)C(F)(F)C(F)(F)C(F)(F)C(F)(F)C(F)(F)F`, the AC50 was 4.21 µM (active) and 5.29 µM (active).

Read-out in another assay: Matrix Metallopeptidase 9 (MMP9), MMP9 (gene 4318)
The assay can be described thus: BSK_BE3C_MMP9: BioMAP Diversity Plus: BE3C Assay for Matrix Metallopeptidase 9 (MMP9) Biomarker Activity (AID 2284283). Particulars: primary human bronchial epithelial cells. The procedure, abridged:
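Human primary bronchial epithelial cells exposed 24 h to compound. MMP9 quantified by ELISA. SRB total-protein staining of parallel cultures assesses cytotoxicity. Positive-direction fit relative to DMSO.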
With `O=C(O)CCC(F)(C(F)(F)F)C(F)(F)F`, the outcome was inactive.
With `O=C(O)C(F)(F)C(F)(F)C(F)(F)C(F)(F)C(F)(F)C(F)(F)F`, the AC50 was 30 µM (active) and the result was inactive.
For the compound `COC(=O)Cc1ccccc1`, the outcome was inactive.
Still for that read-out and setting: in the case of `CC(=O)OC(c1ccccc1)C(Cl)(Cl)Cl` (centres undefined) it was “inactive”.
As to `O=C(O)C(F)(F)C(F)(F)C(F)(F)C(F)(F)C(F)(F)C(F)(F)C(F)(F)C(F)(F)C(F)(F)C(F)(F)F`, the AC50 is 3.77 µM (active) and 3.33 µM (active).

Read-out in another assay: Plasminogen activator inhibitor-1 (PAI1), SERPINE1 (gene 5054)
The assay is described as follows: BSK_CASM3C_PAI1: BioMAP Diversity Plus: CASM3C Assay for Plasminogen activator inhibitor-1 (PAI1) Biomarker Activity (AID 2284284).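 Further: PAI-1 protein level measured by ELISA 24 h after dosing.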 To be noted: primary human coronary artery smooth muscle cells.
On to `O=C(O)CCC(F)(C(F)(F)F)C(F)(F)F`, for which the outcome was inactive.
Turning to `O=C(O)C(F)(F)C(F)(F)C(F)(F)C(F)(F)C(F)(F)C(F)(F)F`, the result was inactive.
For the compound `COC(=O)Cc1ccccc1`, the result was inactive.
`CC(=O)OC(c1ccccc1)C(Cl)(Cl)Cl` (centres undefined): the result was inactive.
For `O=C(O)C(F)(F)C(F)(F)C(F)(F)C(F)(F)C(F)(F)C(F)(F)C(F)(F)C(F)(F)C(F)(F)C(F)(F)F`, the result was inactive.

Read-out in the next assay: Monocyte Chemoattractant Protein-1 (MCP1), CCL2 (gene 6347)
The assay is described as follows: BSK_hDFCGF_MCP1: BioMAP Diversity Plus: hDFCGF Assay for Monocyte Chemoattractant Protein-1 (MCP1) Biomarker Activity (AID 2284285). To be noted: primary human foreskin fibroblasts. The procedure, abridged:
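Human foreskin fibroblasts (hDFCGF system) were exposed to compound and secreted MCP-1 was measured by ELISA after 24 hours. Activity was fitted relative to DMSO. Cytotoxicity was checked by SRB total-protein staining in parallel cultures.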
Regarding `O=C(O)CCC(F)(C(F)(F)F)C(F)(F)F`, the outcome was inactive.
Still for that read-out and setting: for `O=C(O)C(F)(F)C(F)(F)C(F)(F)C(F)(F)C(F)(F)C(F)(F)F` the value was “inactive”; for `COC(=O)Cc1ccccc1`, “inactive”.
Same read-out and setting: in the case of `CC(=O)OC(c1ccccc1)C(Cl)(Cl)Cl` (centres undefined) it was “inactive”.
With `O=C(O)C(F)(F)C(F)(F)C(F)(F)C(F)(F)C(F)(F)C(F)(F)C(F)(F)C(F)(F)C(F)(F)C(F)(F)F`, the AC50 is 5.24 µM (active) and 5.63 µM (active).
